The structures appear in SMILES notation. Inconclusive results are not listed. Entries that show only a call come without a potency. Values without a mark were called inactive. Activity calls are given as the source filed them. Calls follow the shape of the dose curve; as a rule, active = well fitted cell-killing curve with a large enough effect in the repeat runs; inconclusive = weak or mixed curves, or effect the other way; inactive = no such curve, though single readings can be large or run the other way.

The nature of the assay: qHTS assay to identify small molecule agonists of the farnesoid-X-receptor (FXR) signaling pathway - cell viability counter screen (AID 743218). Also: nearly all actives have a fitted effect of over 45% in size. Conditions: FXR-bla HEK293T viability, CellTiter-Glo luminescence, 16 h; series mostly up to 62.6 µM; viability change, negative = cytotoxic: at the top concentration. From the text:
U.S. Tox21 Program National Center for Advancing Translational Sciences [NCATS] NIH Chemical Genomics Center [NCGC] U.S. Environmental Protection Agency [EPA] National Institutes of Environmental Health Sciences [NIEHS] National Toxicology Program [NTP] U.S. Food and Drug Administration [FDA] Tox21 Assay Overview: The farnesoid-X-receptor (FXR), a nuclear hormone receptor, is highly expressed in liver, intestine, kidney and adrenal cortex. Natural ligands of FXR are the bile acids (Cholic acid, Chenodeoxy cholic acid etc). FXR is an important regulator of diverse metabolic pathways, including the bile acid homeostasis, lipid and glucose metabolisms. FXR regulates the expression of target genes by binding either as a monomer or as a heterodimer with the retinoid X receptor (RXR). Numerous studies have reported that FXR exerts protective function during cholestasis, diabetes, liver regeneration, and cancer. To identify compounds that activate FXR signaling, GeneBLAzer FXR-UAS-bla HEK 293T cell line (Invitrogen, Carlsbad, CA) containing a beta-lactamase reporter gene under the control of a UAS response element was used to screen the Tox21 10K compound library. The cytotoxicity of the Tox21 compound library against the FXR-bla cell line was tested in parallel by measuring the cell viability using CellTiter-Glo assay in the same wells.
Tox21 Assay Protocol Summary: FXR-bla cells were dispensed at 5000 cells/5uL/well in 1536-well black wall/clear bottom plates using a Multidrop Combi (Thermo Fisher Scientific, Waltham, MA) dispenser. After the assay plates were incubated at 37 C and 5% CO2 for 5 h, 23 nL of compounds dissolved in DMSO, positive controls or DMSO only was transferred to the assay plate by a Pintool station (Kalypsys, San Diego, CA). The assay plates were incubated at 37C for 16 h. After 1 uL of LiveBLAzerTM B/G FRET substrate was added using a Bioraptr Flying Reagent Dispenser (FRD) workstation (Beckman Coulter, Indianapolis, IN), the plates were incubated at room temperature for 2 h, and fluorescence intensity was measured by an Envision plate reader (PerkinElmer, Shelton, CT). For cell viability readout that measures cytotoxicity, 4uL/well of CellTiter-Glo reagent was added into the assay plates using a Bioraptr FRD. After 30 min incubation at room temperature, the luminescence intensity in the plates was measured using a ViewLux plate reader (PerkinElmer).
For `CN(C)c1nc(N(C)C)nc(N(C)C)n1`, the viability change, negative = cytotoxic is -6.22% [at 5.95 µM].

For `CC(C)OB(OC(C)C)OC(C)C`, the Potency result is “inactive”.

As to `COC(=O)c1ccccc1`, the “viability change, negative = cytotoxic” value is -2.81%.

In the case of `Brc1cc(Oc2cc(Br)c(Br)c(Br)c2Br)c(Br)c(Br)c1Br`, the “viability change, negative = cytotoxic” value was 4.22%.

Take `S=C(NC1CCCCC1)NC1CCCCC1`: the “viability change, negative = cytotoxic” value was -25.3%.

`Nc1ccc(Nc2ccccc2)cc1`: the Potency result is “inactive”.

On to `C[C@]12CC[C@H]3[C@@H](CCC4=CC(=O)CC[C@@]43C)[C@@H]1CC[C@@H]2C(=O)CO`, for which the “viability change, negative = cytotoxic” value is 10.1%.

As for `CCCCCCCCCC(=O)OC`, the “viability change, negative = cytotoxic” value was 4.66%.

With `C/C=C/C(=O)O`, the Potency entry was “inactive”.

On to `CC(C)=CCC/C(C)=C\CO`, for which the Potency result was “inactive”.

`C=C(C)C1CC=C(C)CC1` (stereo not given): the “viability change, negative = cytotoxic” value is -25.1%.

For `C=CC(C)(CCC=C(C)C)OC(C)=O` (stereo not given), the Potency entry is “inactive”.

On to `Cc1[nH]c(=O)c(C#N)cc1-c1ccncc1`, for which the “viability change, negative = cytotoxic” value was 0.764%.

Consider `CC(C)OC=O`, for which the “viability change, negative = cytotoxic” value was -1.43% [at 81.1 µM].

Take `CC(C)Oc1ccc2c(=O)c(-c3ccccc3)coc2c1`: the Potency entry is “inactive”.

On to `CCCCNS(=O)(=O)c1ccccc1`, for which the Potency entry was “inactive”.

Regarding `O=C(c1ccccc1)c1ccccc1O`, the Potency entry is “inactive”.

For `CCOCCOCCO`, the Potency entry is “inactive”.

As for `C=C(C)C(=O)OCCOC(=O)C(=C)C`, the “viability change, negative = cytotoxic” value was -0.887% [at 81.1 µM].

For `Nc1ccc(Cl)cc1Cl`, the Potency entry is “inactive”.

`O=S(=O)(O)c1ccc(O)cc1`: the Potency entry was “inactive”.

`COC(=O)CCC(=O)OC`: the Potency result is “inactive”.

Take `Oc1ccc(O)cc1`: the Potency result was “inactive”.

With `Cn1cnc([N+](=O)[O-])c1Sc1ncnc2nc[nH]c12`, the “viability change, negative = cytotoxic” value was -14.8%.

Regarding `Clc1nc(Cl)c(Cl)c(Cl)c1Cl`, the Potency entry was “inactive”.

Turning to `O=C(/C=C/C=C/c1ccc2c(c1)OCO2)N1CCCCC1`, the “viability change, negative = cytotoxic” value is 0%.

For `O=C1OC2(c3cc(Br)c(O)c(Br)c3Oc3c2cc(Br)c(O)c3Br)c2c(Cl)c(Cl)c(Cl)c(Cl)c21`, the “viability change, negative = cytotoxic” value is 0.0626%.

For the compound `Cc1ncc[nH]1`, the Potency result was “inactive”.

As for `Nc1ncnc2nc[nH]c12`, the “viability change, negative = cytotoxic” value was 2.52%.

Take `c1ccc2sc(SSN3CCOCC3)nc2c1`: the Potency entry was “inactive”.

As for `COc1ccc(C(=O)CC(=O)c2ccc(C(C)(C)C)cc2)cc1`, the “viability change, negative = cytotoxic” value was -1.37%.

For `COc1ccccc1/C=C/C=O`, the Potency result is “inactive”.

`CN(C)C(=N)N=C(N)N`: the “viability change, negative = cytotoxic” value is 9.24%.

For `CCC(C)(O)CCCC(C)C` (stereo not given), the Potency result is “inactive”.

As for `CC1=CC2C3CC(C=C3C)C2C1` (stereo not given), the Potency result is “inactive”.

As for `Cc1c(OCC(F)(F)F)ccnc1CS(=O)c1nc2ccccc2[nH]1` (stereo not given), the “viability change, negative = cytotoxic” value was 7.2%.

`O=CCCCC=O`: the Potency result was “inactive”.

Consider `c1cc(-c2ccncc2)ccn1`, for which the Potency entry was “inactive”.

`CC(C)=CCCC(C)CCO` (stereo not given): the “viability change, negative = cytotoxic” value was 10.7%.

Turning to `COc1c(Cl)c(Cl)c(Cl)c(Cl)c1Cl`, the Potency entry was “inactive”.

The values above are taken from PubChem BioAssay (Tox21).
